According to PubChem BioAssay (NCI):
Compounds without any hit were thinned out: in the full panel of roughly 83,000, 20% have a hit.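 In brief: 96-well plates, 48 h treatment, single concentration, percent growth endpoint.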 Activity calls are given as the source filed them. Rule for the calls: active = growth percent below 10; inactive = the rest.

Columns and labels:
Experiment in all cases: NCI-60 one-dose screen, 48 h (100 = growth as untreated, 0 = no growth, -100 = all killed)
Conditions in all cases: 10 µM unless noted
T-47D breast = system: T-47D breast
BT-549 breast = system: BT-549 breast
MDA-MB-435 melanoma = system: MDA-MB-435 melanoma
SW-620 colon = system: SW-620 colon
MCF7 breast = system: MCF7 breast
HCT-116 colon = system: HCT-116 colon
KM12 colon = system: KM12 colon
HCC-2998 colon = system: HCC-2998 colon

Measured: growth

C[C@@H]1C[C@H](N)C[C@H](c2ccncc2NC(=O)c2ccc(F)c(-c3c(F)cccc3F)n2)C1
inactive: BT-549 breast 51.2% | MDA-MB-435 melanoma 34.5% | SW-620 colon 45.5% | MCF7 breast 40.2% | HCT-116 colon 48.1% | KM12 colon 48.3%
active: T-47D breast 4.14%

O=C(N=Nc1c(Cl)c(O)c2ccccc2c1O)C(=O)Nc1cccc(C(F)(F)F)c1
inactive: T-47D breast 44.9% | BT-549 breast 69% | SW-620 colon 63.6% | HCT-116 colon 33.1% | HCC-2998 colon 96.2% | KM12 colon 53.6%
active: MDA-MB-435 melanoma -29.3% | MCF7 breast -4.71%

Cc1cc(Cl)c2ccc(N(C)C)cc2n1
inactive: T-47D breast 90.7% | BT-549 breast 111% | MDA-MB-435 melanoma 102% | SW-620 colon 99.5% | MCF7 breast 92.1% | HCC-2998 colon 101% | KM12 colon 104%

O=C1OCC2=C1C(c1ccc(Cl)c(Cl)c1)c1cc3c(cc1N2CCO)CCC3 (stereo unspecified)
inactive: T-47D breast 63.3% | BT-549 breast 44.8% | SW-620 colon 24.5% | MCF7 breast 20.4% | HCT-116 colon 18.3%
active: MDA-MB-435 melanoma -38.6% | KM12 colon 9.04%

COc1ccc(-c2oc(=O)ccc2-c2cc(OC)c(OC)c(OC)c2)cc1F
active: MDA-MB-435 melanoma -2.61%
inactive: T-47D breast 104% | BT-549 breast 98.5% | SW-620 colon 46.4% | MCF7 breast 44% | HCC-2998 colon 65% | KM12 colon 41.6%

c1ccc(C2=Nc3ccccc3SC2)cc1
inactive: T-47D breast 100% | BT-549 breast 107% | MDA-MB-435 melanoma 105% | SW-620 colon 95.4% | MCF7 breast 86.4% | HCC-2998 colon 104% | KM12 colon 97.5%

CNC(=O)c1ccccc1Sc1ccc2c(/C=C/c3ccccn3)n[nH]c2c1
inactive: BT-549 breast 16.2% | MDA-MB-435 melanoma 39% | SW-620 colon 17.8% | MCF7 breast 35.2% | HCC-2998 colon 68.9% | KM12 colon 17.2%
active: T-47D breast -12.4%

COc1ccc(C2C=C(c3ccc(Cl)cc3)N=C3SC=CN32)cc1 (stereo unspecified)
inactive: T-47D breast 104% | BT-549 breast 90.3% | MDA-MB-435 melanoma 107% | SW-620 colon 97.7% | MCF7 breast 96.1% | HCC-2998 colon 119% | KM12 colon 112%

CC(C)N1CCN(c2ccncc2S(=O)(=O)N2CCN(C)CC2)CC1
inactive: T-47D breast 96.2% | BT-549 breast 107% | MDA-MB-435 melanoma 101% | SW-620 colon 105% | MCF7 breast 94.1% | HCC-2998 colon 106% | KM12 colon 99.1%

CCOC(=O)c1ccc(N(CCC(=O)O)C(C)=O)cc1
inactive: T-47D breast 112% | BT-549 breast 94.9% | MDA-MB-435 melanoma 122% | SW-620 colon 106% | MCF7 breast 99.9% | HCC-2998 colon 113%

CC(=O)OC1Oc2cc(C)c(C)cc2-c2oc(=O)c(-c3ccc(F)cc3)cc21 (stereo unspecified)
active: MDA-MB-435 melanoma -7.18%
inactive: T-47D breast 52.5% | BT-549 breast 89.3% | SW-620 colon 26.7% | MCF7 breast 38.3% | HCC-2998 colon 56.7% | KM12 colon 23.7%

CC(=O)OC1Oc2ccccc2-c2oc3nc(=N)n(C)c-3cc21 (stereo unspecified)
inactive: T-47D breast 93.6% | BT-549 breast 128% | MDA-MB-435 melanoma 122% | SW-620 colon 104% | MCF7 breast 98.6% | HCC-2998 colon 102%

CCCCCCCCCCCCCCC(C(=O)OCC)C(=O)OCC
inactive: T-47D breast 101% | BT-549 breast 104% | MDA-MB-435 melanoma 96.1% | SW-620 colon 107% | MCF7 breast 98.5% | HCC-2998 colon 106% | KM12 colon 108%

COc1ccc(/C(=C\c2cc(OC)c(OC)c(OC)c2)C(=O)N2CCNCC2)cc1
inactive: T-47D breast 82.8% | BT-549 breast 104% | MDA-MB-435 melanoma 98.2% | SW-620 colon 97.6% | MCF7 breast 95.5% | HCC-2998 colon 104% | KM12 colon 94.2%

Cc1cc(NC(=O)c2ccc(N)cc2)ccc1N=Nc1ccc2cc(S(=O)(=O)O)cc(S(=O)(=O)O)c2c1
inactive: T-47D breast 105% | BT-549 breast 108% | MDA-MB-435 melanoma 101% | SW-620 colon 96.7% | MCF7 breast 109% | HCC-2998 colon 105% | KM12 colon 105%

COc1ccc(C2C3CCc4ccccc4C3=NN2C(=O)c2cc(OC)c(OC)c(OC)c2)cc1O (stereo unspecified)
inactive: T-47D breast 87% | BT-549 breast 89% | MDA-MB-435 melanoma 96.2% | MCF7 breast 95.8% | HCT-116 colon 104% | HCC-2998 colon 110% | KM12 colon 109%

O=C(Nc1ccc(Br)cc1)Nc1ccccc1Cl
inactive: T-47D breast 74.9% | BT-549 breast 103% | MDA-MB-435 melanoma 102% | MCF7 breast 71% | HCT-116 colon 71.8% | HCC-2998 colon 91% | KM12 colon 90.4%

c1ccc(C(CC2=NCCCN2)c2ccccc2)cc1
inactive: T-47D breast 101% | BT-549 breast 95.1% | MDA-MB-435 melanoma 94% | MCF7 breast 94.1% | HCT-116 colon 97.3% | HCC-2998 colon 102% | KM12 colon 99.7%

C=C(C)[C@@H]1CC[C@]2(C)[C@H](CC=C3[C@@H]4C[C@](C)(C(=O)N5CCN(C)CC5)CC[C@]4(C)CC[C@]32C)[C@@]1(C)CCC#N
inactive: T-47D breast 42.4% | BT-549 breast 56.6% | MDA-MB-435 melanoma 51.3% | MCF7 breast 34.1% | HCT-116 colon 26.7% | HCC-2998 colon 70.6% | KM12 colon 53.6%

F
inactive: T-47D breast 18.2% [6.87 mM] | MCF7 breast 30.7% [6.87 mM] | HCC-2998 colon 24.4% [6.87 mM]
active: BT-549 breast 5.2% [6.87 mM] | MDA-MB-435 melanoma -26.3% [6.87 mM] | HCT-116 colon 8.71% [6.87 mM] | KM12 colon 9.89% [6.87 mM]

COc1cc2c(cc1OCCCOc1cc3c(cc1OC)C(=O)N1CCC[C@H]1C=N3)C=CC(C)(C)O2
inactive: T-47D breast 62.6% | MDA-MB-435 melanoma 101% | MCF7 breast 39.3% | HCT-116 colon 61% | HCC-2998 colon 100% | KM12 colon 109%
active: BT-549 breast -0.137%

FC(F)(F)C1=NNC(c2ccc3ccccc3c2)=NN1
inactive: T-47D breast 96.7% | BT-549 breast 107% | MDA-MB-435 melanoma 102% | MCF7 breast 88.7% | HCT-116 colon 100% | HCC-2998 colon 118% | KM12 colon 93.7%

COc1cc(/C=C/C(=O)c2c(C)nc3ccccc3c2C)ccc1OCCCOc1cc2c(cc1OC)C(=O)N1CCC[C@H]1C=N2
active: T-47D breast -38.8% | BT-549 breast -94.2% | MDA-MB-435 melanoma -60.8% | MCF7 breast -51.3% | HCT-116 colon -35.8% | HCC-2998 colon -69.3% | KM12 colon -54.2%

CNCc1ccccc1CN(CC(=O)Nc1ccc2c(c1)CC1(C2)C(=O)Nc2ncccc21)C(=O)C(C)(C)C (stereo unspecified)
inactive: T-47D breast 94.1% | BT-549 breast 96.3% | MDA-MB-435 melanoma 95.7% | MCF7 breast 102% | HCT-116 colon 105% | HCC-2998 colon 113% | KM12 colon 107%

N[C@@H](CO)C(=O)O
inactive: T-47D breast 96.9% | BT-549 breast 104% | MDA-MB-435 melanoma 97.4% | MCF7 breast 104% | HCT-116 colon 103% | HCC-2998 colon 98.1% | KM12 colon 102%

NC(=S)N/N=C(/c1cccs1)C1CC1
inactive: T-47D breast 20.6% | BT-549 breast 97.8% | MDA-MB-435 melanoma 87.4% | MCF7 breast 22.5% | HCC-2998 colon 96.9% | KM12 colon 105%
active: HCT-116 colon 7.8%

COc1c(C(=O)/C=C/c2ccc(C)o2)c(O)cc2occc12
inactive: T-47D breast 66.6% | BT-549 breast 67.5% | SW-620 colon 32.1% | MCF7 breast 38.5% | HCC-2998 colon 79.4% | KM12 colon 45.4%
active: MDA-MB-435 melanoma -28.3%

CC(C)N=C1CCCC1C(=S)SSC(=S)C1CCCC1=NC(C)C (stereo unspecified)
inactive: T-47D breast 47% | BT-549 breast 82.2% | MDA-MB-435 melanoma 61.7% | SW-620 colon 74.9% | MCF7 breast 56.9% | HCC-2998 colon 116% | KM12 colon 101%

CCCC(CCC)NCC(O)c1cc(-c2ccc(C(F)(F)F)cc2)nc(C(F)(F)F)c1 (stereo unspecified)
inactive: BT-549 breast 48.2%
active: T-47D breast -80.5% | MDA-MB-435 melanoma -48.1% | SW-620 colon -56.6% | MCF7 breast -85.1% | KM12 colon -85.4%
